From PubChem
A selection: hits, their analogues and other compounds. The true share with any hit is near 3.1%.
Pol III holo inh: inhibitors of bacterial DNA polymerase III holoenzyme; reconstituted DNA polymerase III holoenzyme replication, biochemical; 71,000 tested, 0.25% active; Potency, µM (titrated, usually from 57.1 µM), for inactives: top-dose activity change, negative = inhibition; also: potency is read from the fitted curve at half-maximal effect; % is scaled to controls: 0 for no effect and ±100 for the full control effect
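Reconstituted *E. coli* holoenzyme (0.35 nM Pol III, 1 nM beta, 154 nM SSB, 2 nM primase) was preincubated with compound for 15 min at RT. Synthesis on 1.4 nM ssM13Gori ran 35 min, then was stopped with PicoGreen/EDTA and read as dsDNA fluorescence.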
YjeE inh: displaces an ADP probe from E. coli YjeE (TsaE). P0AF67. purified YjeE enzyme, qHTS inhibition assay. Potency, µM. 71,000 tested, 0.05% active. AID 605
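Fluorescence polarization of a BODIPY Texas Red–ADP probe (2 uM) bound to purified YjeE (10 uM) was read after 15 min room-temperature incubation with compounds. Loss of polarization marks inhibitors; ADP serves as titrated control.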
Tau fil binding: tau filament binding; P10636; recombinant tau filaments, thioflavin S fluorescence, 15 h; filaments grown with octadecylsulfate alongside compound; Potency, µM (series often up to 57.1 µM), without a hit: at the highest dose activity change, negative = inhibition; 71,000 tested, 2% active;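 also: potency is read from the fitted curve at half-maximal effect; % is scaled to controls: 0 for no effect and ±100 for the full control effect; actives lower thioflavin S fluorescence by blocking filaments or displacing dye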
Target sequence (P10636 whole entry, looked up): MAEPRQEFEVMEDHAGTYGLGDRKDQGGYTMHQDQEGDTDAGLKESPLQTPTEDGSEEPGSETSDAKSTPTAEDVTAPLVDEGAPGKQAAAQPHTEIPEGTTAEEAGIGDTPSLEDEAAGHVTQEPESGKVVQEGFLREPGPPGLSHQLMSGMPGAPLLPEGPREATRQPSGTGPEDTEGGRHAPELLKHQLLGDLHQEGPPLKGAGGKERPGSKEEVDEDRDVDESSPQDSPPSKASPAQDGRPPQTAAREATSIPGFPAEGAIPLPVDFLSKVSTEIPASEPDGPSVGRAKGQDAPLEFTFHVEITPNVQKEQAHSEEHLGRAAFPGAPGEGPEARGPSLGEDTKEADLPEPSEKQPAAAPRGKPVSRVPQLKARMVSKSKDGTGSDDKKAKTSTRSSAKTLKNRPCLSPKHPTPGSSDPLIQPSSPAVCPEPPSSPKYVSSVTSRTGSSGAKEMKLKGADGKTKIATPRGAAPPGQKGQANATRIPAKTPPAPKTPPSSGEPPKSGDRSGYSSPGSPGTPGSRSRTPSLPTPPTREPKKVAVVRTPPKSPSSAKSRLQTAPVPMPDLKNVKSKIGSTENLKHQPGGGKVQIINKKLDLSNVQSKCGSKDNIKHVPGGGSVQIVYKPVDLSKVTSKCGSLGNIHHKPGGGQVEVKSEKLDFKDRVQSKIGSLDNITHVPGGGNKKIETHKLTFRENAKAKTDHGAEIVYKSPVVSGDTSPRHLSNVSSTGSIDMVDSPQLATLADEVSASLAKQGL
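Quantitative HTS: thioflavine S signal from ODS-induced tau filaments, excited at 450 nm, emission 510 nm. Conditions: 1 uM tau, 30 uM ODS, 15 h at 37 C, pH 7.4.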
ALOX15 inhib: blocks human 15-lipoxygenase activity; P16050; purified 15hLO-1, xylenol orange hydroperoxide absorbance; 74,000 tested, 1.4% active; Potency, µM (highest dose often 57.1 µM), for the others: at the highest dose activity change, negative = inhibition, most hits filed as inhibitors; AID 887; also: potency is read from the fitted curve at half-maximal effect; % is scaled to controls: 0 for no effect and ±100 for the full control effect; nearly all actives have a fitted effect of over 55% in size
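40 nM 15hLO-1 + cpd, 15 min RT; start w/ 50 uM AA (final), 6 min RT; stop/detect w/ 200 uM XO + 300 uM Fe(II) in 50 mM H2SO4, 30 min; A573/A405. Buffer 25 mM Hepes pH 7.5, 0.01% Triton X-100. No-enzyme wells as negative control.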
BRCT inh green: inhibitors of human BRCA1 BRCT-phosphoprotein interaction (green fluorophore); P38398; BRCA1 BRCT-phosphopeptide binding, green fluorescence polarization; Potency, µM (highest dose often 76.9 µM), without a hit: top-dose activity change, negative = inhibition, usual class: inhibitors; 75,000 tested, 0.05% active; AID 875;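 also: potency is read from the fitted curve at half-maximal effect; plate controls were peptide without protein for full effect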
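Fluorescence polarization: His-tagged BRCT (~35 kDa BRCA1 C-terminus, 250 nM) bound to 100 nM fluorescein-labeled phosphorylated 10-aa BACH1 peptide, pH 7.3 phosphate buffer with DTT and Tween 20. Compounds incubated 12 min at room temperature; inhibition read as lowered polarization.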
BRCT inh red: BRCT-phosphoprotein interaction inhibition (red fluorophore); P38398; BRCT-phosphopeptide binding, red fluorescence polarization; Potency, µM (titrated, usually from 76.9 µM), inactives show top-dose activity change, negative = inhibition, hits mostly inhibitors; 75,000 tested, 0.03% active; AID 892; also: % is scaled to controls: 0 for no effect and ±100 for the full control effect
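Fluorescence polarization: 100 nM His-tagged BRCA1 BRCT with 100 nM TAMRA-labelled phospho-BACH1 decapeptide, phosphate buffer pH 7.3 with 150 mM NaCl, DTT, 0.01% Tween 20; 12 min RT. Binding inhibition seen as FP decrease.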
An asterisk follows results filed as active; i = inactive; ? = inconclusive; · = no result given; ! = not active in a repeat; [ ] = remark or other dose. Calls follow the shape of the dose curve; as a rule, active = well fitted curve in the direction sought with a large enough effect; inconclusive = small, poorly fitted or top-dose-only effect, or another doubt; inactive = no such curve, though single readings can be large; an effect the other way counts as inactive or inconclusive.

SMILES	Pol III holo inh	YjeE inh	Tau fil binding	ALOX15 inhib	BRCT inh green	BRCT inh red
COC(=O)CSc1nc2c(c(-c3ccco3)c1C#N)CCCC2	0%	i	16µM*	10µM*	2%	-1%
O=c1cc(-c2ccccc2)oc2cc(O[C@H]3O[C@H](CO)[C@@H](O)[C@H](O)[C@@H]3O)c(O)c(O)c12	-9%	i	?	·	·	·
CC1=C/C(=C\c2ccc3c(c2)OCO3)C(=O)S1	-6%	i	25µM*	?	4%	-1%
CC(=O)OC[C@@H]1O[C@@H](O/N=C2/C[C@@H](O)[C@@H](O)[C@@H]3[C@@H]4C(=O)N(C[C@@H]5CCCO5)C(=O)[C@H]4CC[C@H]23)[C@H](OC(C)=O)[C@H](OC(C)=O)[C@@H]1OC(C)=O	·	·	·	1%[11.4 µM]	-1%[15.4 µM]	2%[15.4 µM]
COC(=O)[C@@]1(Cc2ccccc2)[C@H]2c3cc(C(=O)N(C)C)n(CCN4CNCC4=O)c3C[C@H]2CN1C(=O)c1ccccc1	-10%	i	11%	·	0%	1%
CCN1CCN(c2cc(C)c3cc(NC(=O)c4ccncc4)ccc3n2)CC1	-6%	i	16µM*	-7%	-1%	-3%
Cc1ccc2cc3cc(C(=O)NCc4ccco4)oc3nc2c1	-3%	i	37%	-2%	2%	0%
C/C(=C\CNc1ncnc2c1ncn2[C@@H]1O[C@@H](CO)[C@@H](O)[C@H]1O)CO	2%	i	7%	·	·	·
O=C(c1ccccc1)c1cc(F)c(N2CCOCC2)cc1Cl	·	·	·	-2%	-1%	-3%
COc1ccc(S(=O)(=O)N2CCC(C(=O)Nc3cccc(Cl)c3)CC2)cc1OC	·	·	·	-13%	0%	0%
C[C@@H]1[C@H](O)[C@@H](C)/C=C/C=C/C=C/C=C/C=C/C=C/C=C/[C@H](O[C@@H]2O[C@H](C)[C@@H](O)[C@H](N)[C@@H]2O)C[C@@H]2O[C@](O)(C[C@@H](O)C[C@@H](O)[C@H](O)CC[C@@H](O)C[C@@H](O)CC(=O)O[C@H]1C)C[C@H](O)[C@H]2C(=O)O	-2%	i	?	2%	5%	2%
COc1cccc(NC2CC(=O)N(CCc3ccccc3)C2=O)c1 (stereo not drawn)	-3%	i	-6%	5%	0%	0%
Cc1ccc(S(=O)(=O)c2c(N)n(/N=C/c3ccco3)c3nc4ccccc4nc23)cc1C	-2%	i	16µM*	?	4%	2%
N#CC(C#N)=CNCCN1CCN(C=C(C#N)C#N)CC1	-8%[11.4 µM]	i	18%[11.4 µM]	3%[11.4 µM]	-3%[15.4 µM]	-1%[15.4 µM]
O=C1C(Cl)=C(NC2CCc3ccccc32)C(=O)c2ncccc21 (stereo not drawn)	-6%	i	25µM*	-17%	-5%	-1%
CCOC(=O)C1=C(c2ccccc2)NC(=O)NC1c1ccc(OCC#N)c(OC)c1 (stereo not drawn)	-3%	i	16%	-1%	1%	0%
CCCCc1ccc(C2C(C#N)=C(N)SC(N)=C2C#N)s1	-4%[11.4 µM]	i	0.32µM*	0.79µM*	48%	1%
COc1ccc2c(c1)c1nnc(SC)nc1n2C	-5%	i	-16%	10%	-2%	1%
COCCNc1nc(-c2c(C)noc2C)nc2ccccc12	-2%	i	-2%	7%	-5%	-2%
C/C=C\C(=O)N(CC)c1ccccc1C	-6%[25.6 µM]	i	33%[25.6 µM]	11%[25.6 µM]	2%[34.4 µM]	-1%[34.4 µM]
O=S(=O)(/C=C/c1ccccc1)Nc1ccc(N2CCOCC2)cc1	6%	i	25µM*	?	-3%	0%
CCOc1cc(S(=O)(=O)NC2CCCCCC2)ccc1F	-6%	i	-23%	-8%	-2%	0%
CCOc1ccccc1N1CCN(S(=O)(=O)c2ccc3c4c(cccc24)C(=O)N3)CC1	-13%	i	16µM*	-24%	0%	-1%
CN(CCc1ccccn1)c1ccc2c(c1)C(=O)c1ccccc1-2	-10%[11.4 µM]	i	4µM*	2%[11.4 µM]	-2%[15.4 µM]	-2%[15.4 µM]
C=CCC1C=CC(Oc2ccc(OC)cc2)C(COC(=O)c2ccc(Br)cc2)O1 (stereo not drawn)	·	·	·	?	1%[15.4 µM]	0%[15.4 µM]
SMILES	Pol III holo inh	YjeE inh	Tau fil binding	ALOX15 inhib	BRCT inh green	BRCT inh red
CC1=C(/C=C/C(C)=C/C=C/C(C)=C/C=O)C(C)(C)CCC1	0%	i	5µM*	?	0%	-1%
COC(=O)c1ccc2c(c1)N(Cc1nc(-c3cccc(Cl)c3)oc1C)C(=O)C1CCCN21 (stereo not drawn)	-2%	i	21%	13µM*	2%	1%
CC(=O)c1ccc(N2CCCCCC2)c(F)c1	-4%[11.4 µM]	i	0%[11.4 µM]	-4%[11.4 µM]	-2%	-1%
O=C1C=C(NCc2ccc(Cl)cc2)CC(c2ccco2)C1 (stereo not drawn)	-6%	i	-8%	-16%	0%	0%
CCN1CCN(Cc2cc(=O)oc3cc(C)cc(C)c23)CC1	0%	i	14%	6%	0%	1%
COc1ccc(S(=O)(=O)c2c(N)n(Cc3ccco3)c3nc4ccccc4nc23)cc1	7%	i	-20%	20µM*	4%	2%
COC(=O)[C@@]1(Cc2ccc(OC)cc2)[C@H]2c3cc(C(=O)N(C)C)n(Cc4ccsc4Br)c3C[C@H]2CN1C(=O)c1ccccc1	-11%	i	3%	·	0%	0%
COC(=O)c1ccc2c(c1)NC(=O)C1CCCN21 (stereo not drawn)	-16%	i	-21%	7.9µM*	16%	0%
COc1ccc(/C=C/C(=O)c2cc(O)ccc2O)cc1	·	·	·	20µM*	-1%[3.08 µM]	-2%
COc1ccc2c(c1)c1nnc(SCC(=O)N3C(C)CCCC3C)nc1n2C (stereo not drawn)	-6%	i	13µM*	1%	-2%	2%
COc1cc(C2c3c(oc4ccccc4c3=O)C(=O)N2c2ccc(C)cn2)ccc1O (stereo not drawn)	0%	i	13µM*	-6%	-4%	-1%
COC(=O)N/N=C/C1=C[N+](=O)c2ccccc2[N+]1=O	·	·	·	3%	-1%[3.08 µM]	0%
O=C(/C=C/c1ccccc1)c1ccc(O)cc1O	·	·	·	20µM*	1%[3.08 µM]	0%
C=C(C)C1CCC(C)=C1COC(=O)Nc1ccccc1 (stereo not drawn)	·	·	·	6.3µM*	-5%	-3%
CCOc1ccc(C2c3c(oc4ccccc4c3=O)C(=O)N2c2ccc(C)cn2)cc1OC (stereo not drawn)	-3%	i	4µM*	-1%	0%	-2%
Cc1cc(C)cc(C(=N)c2ccccc2Cc2cccc3ccccc23)c1	-10%[11.4 µM]	i	8%[11.4 µM]	1%[11.4 µM]	-1%[15.4 µM]	1%[15.4 µM]
